Consider ten molecules from PubChem BioAssay (EPA / NIEHS).

Results filed as inconclusive are left out. The source made the active and inactive calls. How the source made its calls, unless noted: active means hit-call score of the fitted dose curve at least 0.9, where 1 is the maximum; inactive means score below 0.9.

Read-out in assay [1]: CD69, CD69 (gene 969)
Nature of the assay: BSK_SAg_CD69: BioMAP Diversity Plus: SAg Assay for CD69 Biomarker Activity (AID 2283089).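 On AC50: cell surface CD69 protein quantified by ELISA with fluorescence detection.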 Conditions: primary human HUVEC with PBMC; actives raise or lower the signal. In a few lines:
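Primary human vascular co-culture (umbilical vein endothelium with peripheral blood mononuclear cells) exposed to test chemical for 24 h. CD69 levels quantified by fluorescence ELISA; DMSO served as negative control for bidirectional fitting.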

Read-out in assay [2]: Monocyte Chemoattractant Protein-1 (MCP1), CCL2 (gene 6347)
The assay is described as follows: BSK_SAg_MCP1: BioMAP Diversity Plus: SAg Assay for Monocyte Chemoattractant Protein-1 (MCP1) Biomarker Activity (AID 2283090). Conditions: primary human HUVEC with PBMC; actives raise or lower the signal. In a few lines:
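MCP-1 levels in the endothelial–PBMC SAg co-culture were quantified by ELISA at 24 h post-dosing; both increases and decreases versus DMSO scored. Cytotoxicity monitored by SRB total protein in parallel cultures.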

Read-out in assay [3]: E-selectin (Homo sapiens) (UniProt P16581)
The assay is described as follows: BSK_SAg_Eselectin: BioMAP Diversity Plus: SAg Assay for Eselectin Biomarker Activity (AID 2283091). Conditions: primary human HUVEC with PBMC; actives raise or lower the signal. The procedure, abridged:
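Cell-surface E-selectin is read by ELISA at 24 h in the SAg co-culture of HUVEC and PBMC. Curves are fitted in both directions relative to DMSO. Parallel SRB total-protein staining tracks overt toxicity.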

Read-out in assay [4]: Monokine induced gamma interferon (MIG), CXCL9 (gene 4283)
The assay is described as follows: BSK_SAg_MIG: BioMAP Diversity Plus: SAg Assay for Monokine induced gamma interferon (MIG) Biomarker Activity (AID 2283092). Conditions: primary human HUVEC with PBMC; actives raise or lower the signal. In a few lines: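 Endothelial cells and PBMC were co-cultured, exposed to test chemicals, and sampled 24 h later. MIG was measured by ELISA, and responses were fitted in both directions relative to DMSO.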

The nature of assay [5]: BSK_SAg_PBMCCytotoxicity: PBMC Cytotoxicity Assessment in the BioMAP Diversity Plus: SAg Assay (AID 2283093).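 Further: PBMC viability measured as Alamar Blue reduction fluorescence at 546/580 nm; fitted both ways against DMSO so a hit may be loss or gain of signal.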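 On AC50: PBMC superantigen activated with SEB plus TSST-1 one hour after compound addition.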 Conditions: primary human HUVEC with PBMC. In a few lines: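 HUVEC/PBMC co-culture; PBMC exposed to chemical 1 h before SEB and TSST-1 activation (20 ng/mL each), incubated 90 h, then Alamar Blue 6 h, fluorescence 546/580 nm. Bidirectional fit versus DMSO baseline.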

Read-out in assay [6]: Interleukin-8 (IL8), CXCL8 (gene 3576)
Nature of the assay: BSK_SAg_IL8: BioMAP Diversity Plus: SAg Assay for Interleukin-8 (IL8) Biomarker Activity (AID 2283094). Conditions: primary human HUVEC with PBMC; actives raise or lower the signal. The procedure, abridged: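 In this co-culture of human umbilical vein endothelium with peripheral blood mononuclear cells, IL-8 is assayed by ELISA at 24 h. DMSO serves as baseline for bidirectional curve fitting.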

Assay [7] in a line: BSK_SAg_Proliferation: Cell Proliferation Assessment in the BioMAP Diversity Plus: SAg Assay (AID 2283095).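 Further: relative cell number as total protein by SRB absorbance in sub-confluent culture.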 Conditions: primary human HUVEC with PBMC. In a few lines:
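Readout is SRB-stained protein (560 nm) in a primary human HUVEC and PBMC co-culture; sub-confluent cultures are read at 96 h. Activity is fitted bidirectionally using DMSO as baseline.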

Assay [8] is described as follows: BSK_SAg_SRB: Viability Assessment in the BioMAP Diversity Plus: SAg Assay (AID 2283096).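 Further: cells read one day after compound addition; hits may be either gain or loss of signal compared with DMSO.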 Conditions: primary human HUVEC with PBMC. The procedure, abridged: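 Human umbilical vein endothelial cells co-cultured with PBMC, read 24 h after compound dosing. Total protein measured by sulforhodamine B staining (0.1% SRB after 10% TCA fixation, absorbance 560 nm); bidirectional fit versus DMSO baseline.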

The target in assay [9] is human CYP19A1, CYP19A1 (gene 1588) (UniProt P11511). The assay is described as follows: NVS_ADME_hCYP19A1: NovaScreen (NVS) CYP450-related Enzyme Activity (ADME) Assay for human CYP19A1 (AID 2283098; active means hit-call score of the fitted dose curve at least 0.9, where 1 is the maximum). The procedure, abridged:
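Recombinant enzyme in a cell-free format, read 0.5 h after dosing by fluorescence from a fluorogenic substrate. Loss of signal was fitted against acetonitrile as baseline. Primary screen in duplicate at 10 uM, actives then tested in concentration series.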

Assay [10] has as its target human CYP2D6, CYP2D6 (gene 1565) (UniProt P10635). The assay is described as follows: NVS_ADME_hCYP2D6: NovaScreen (NVS) CYP450-related Enzyme Activity (ADME) Assay for human CYP2D6 (AID 2283107; active means hit-call score of the fitted dose curve at least 0.9, where 1 is the maximum). The procedure, abridged:
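Fluorescence readout of recombinant CYP2D6 (insect-cell derived) activity after 1 h incubation with test chemical. Acetonitrile served as baseline, loss-of-signal direction. Single-concentration duplicate screening at 10 uM preceded concentration-response retesting.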

Assay [11] has as its target human CYP1A1, CYP1A1 (gene 1543) (UniProt P04798). The assay is described as follows: NVS_ADME_hCYP1A1: NovaScreen (NVS) CYP450-related Enzyme Activity (ADME) Assay for human CYP1A1 (AID 2283100; active means hit-call score of the fitted dose curve at least 0.9, where 1 is the maximum). The procedure, abridged: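 Chemicals were first tested in duplicate at 10 uM, and those passing a 30% inhibition threshold were rerun as concentration series topping at 20 uM. Fluorescence read-out of recombinant enzyme turnover after 1 h, relative to acetonitrile.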

The target in assay [12] is human CYP2B6, CYP2B6 (gene 1555) (UniProt P20813). The assay is described as follows: NVS_ADME_hCYP2B6: NovaScreen (NVS) CYP450-related Enzyme Activity (ADME) Assay for human CYP2B6 (AID 2283101; active means hit-call score of the fitted dose curve at least 0.9, where 1 is the maximum). In a few lines: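 Cell-free recombinant enzyme assay with a fluorogenic substrate; fluorescence intensity read 1 hour after dosing. Loss of signal relative to acetonitrile negative control indicates inhibition. Primary screen run in duplicate at 10 uM, actives then tested in concentration series.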
Chain of human CYP2B6, CYP2B6 (gene 1555) (P20813 whole entry, looked up): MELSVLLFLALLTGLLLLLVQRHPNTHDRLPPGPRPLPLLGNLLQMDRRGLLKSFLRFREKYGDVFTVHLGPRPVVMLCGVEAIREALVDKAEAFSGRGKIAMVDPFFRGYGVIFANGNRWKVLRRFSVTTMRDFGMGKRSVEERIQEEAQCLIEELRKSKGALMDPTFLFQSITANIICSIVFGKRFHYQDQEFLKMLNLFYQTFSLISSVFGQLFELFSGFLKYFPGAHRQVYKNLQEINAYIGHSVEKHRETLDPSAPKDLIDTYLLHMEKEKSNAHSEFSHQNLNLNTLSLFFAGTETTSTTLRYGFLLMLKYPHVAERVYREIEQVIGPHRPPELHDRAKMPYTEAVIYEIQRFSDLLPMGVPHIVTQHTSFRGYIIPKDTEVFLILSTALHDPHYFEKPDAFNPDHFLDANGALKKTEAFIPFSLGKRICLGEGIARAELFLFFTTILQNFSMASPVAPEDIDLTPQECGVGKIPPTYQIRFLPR

Assay [13] has as its target Cytochrome P450 2C18 (Homo sapiens) (UniProt P33260). The assay is described as follows: NVS_ADME_hCYP2C18: NovaScreen (NVS) CYP450-related Enzyme Activity (ADME) Assay for human CYP2C18 (AID 2283103). In a few lines:
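Cell-free recombinant human CYP2C18 with fluorogenic substrate; fluorescence intensity read 0.5 h after dosing. Single-point screen at 10 uM in duplicate, then concentration-response up to 20 uM; loss of signal fitted against acetonitrile baseline.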

Assay [14] deals with Cytochrome P450 2C19 (Homo sapiens) (UniProt P33261). The assay is described as follows: NVS_ADME_hCYP2C19: NovaScreen (NVS) CYP450-related Enzyme Activity (ADME) Assay for human CYP2C19 (AID 2283113; active means hit-call score of the fitted dose curve at least 0.9, where 1 is the maximum;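 further: potency for inhibition seen as loss of fluorescent signal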). The procedure, abridged:
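Compounds first screened in duplicate at 10 uM, then confirmed in concentration series. Insect-cell-expressed human CYP2C19 turned over a fluorogenic substrate, and fluorescence was read after 1 h. Inhibition taken as signal loss relative to acetonitrile.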

In assay [15] the target is human CYP2C9, CYP2C9 (gene 1559) (UniProt P11712). The assay is described as follows: NVS_ADME_hCYP2C9: NovaScreen (NVS) CYP450-related Enzyme Activity (ADME) Assay for human CYP2C9 (AID 2283108; active means hit-call score of the fitted dose curve at least 0.9, where 1 is the maximum). In a few lines: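 Recombinant human CYP2C9 expressed in SF9 cells, fluorogenic substrate, fluorescence read 0.75 h after dosing. Chemicals first run in duplicate at 10 uM, with actives followed in concentration series; loss of signal versus acetonitrile baseline.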
Chain of human CYP2C9, CYP2C9 (gene 1559) (P11712 whole entry, looked up): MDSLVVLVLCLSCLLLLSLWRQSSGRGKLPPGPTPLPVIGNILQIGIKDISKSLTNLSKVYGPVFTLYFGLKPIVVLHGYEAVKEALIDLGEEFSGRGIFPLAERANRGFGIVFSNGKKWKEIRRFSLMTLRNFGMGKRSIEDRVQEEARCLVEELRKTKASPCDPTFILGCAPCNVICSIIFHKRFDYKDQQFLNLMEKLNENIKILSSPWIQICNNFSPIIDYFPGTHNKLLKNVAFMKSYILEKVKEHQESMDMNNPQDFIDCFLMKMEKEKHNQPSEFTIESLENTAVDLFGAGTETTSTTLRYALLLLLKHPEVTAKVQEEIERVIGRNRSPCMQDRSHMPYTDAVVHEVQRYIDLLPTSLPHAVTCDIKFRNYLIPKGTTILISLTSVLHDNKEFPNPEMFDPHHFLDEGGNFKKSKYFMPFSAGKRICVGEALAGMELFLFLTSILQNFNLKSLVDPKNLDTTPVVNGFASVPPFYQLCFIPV

The target of assay [16] is Cytochrome P450 3A4 (Homo sapiens) (UniProt P08684). Nature of the assay: NVS_ADME_hCYP3A4: NovaScreen (NVS) CYP450-related Enzyme Activity (ADME) Assay for human CYP3A4 (AID 2283110; active means hit-call score of the fitted dose curve at least 0.9, where 1 is the maximum). In a few lines: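 Cell-free recombinant enzyme expressed in insect cells; fluorescent substrate turnover read after 0.33 h, acetonitrile as negative control. Primary screen in duplicate at 10 uM, actives then tested in concentration series.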
Chain of Cytochrome P450 3A4 (Homo sapiens) (P08684 whole entry, looked up): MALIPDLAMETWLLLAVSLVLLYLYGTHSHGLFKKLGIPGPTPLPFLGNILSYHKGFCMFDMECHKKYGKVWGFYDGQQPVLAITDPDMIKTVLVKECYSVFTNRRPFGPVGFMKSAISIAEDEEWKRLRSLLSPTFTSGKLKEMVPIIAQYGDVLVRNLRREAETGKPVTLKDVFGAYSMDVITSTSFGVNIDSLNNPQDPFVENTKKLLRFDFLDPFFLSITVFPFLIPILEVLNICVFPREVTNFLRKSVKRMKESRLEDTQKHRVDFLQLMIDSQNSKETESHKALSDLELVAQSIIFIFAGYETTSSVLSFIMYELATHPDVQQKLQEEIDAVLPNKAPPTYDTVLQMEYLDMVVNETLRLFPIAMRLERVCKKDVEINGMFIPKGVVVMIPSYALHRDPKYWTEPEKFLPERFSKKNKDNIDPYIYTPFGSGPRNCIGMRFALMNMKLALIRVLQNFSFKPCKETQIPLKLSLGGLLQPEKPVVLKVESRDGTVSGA

Chain of E-selectin (Homo sapiens) (P16581 whole entry, looked up): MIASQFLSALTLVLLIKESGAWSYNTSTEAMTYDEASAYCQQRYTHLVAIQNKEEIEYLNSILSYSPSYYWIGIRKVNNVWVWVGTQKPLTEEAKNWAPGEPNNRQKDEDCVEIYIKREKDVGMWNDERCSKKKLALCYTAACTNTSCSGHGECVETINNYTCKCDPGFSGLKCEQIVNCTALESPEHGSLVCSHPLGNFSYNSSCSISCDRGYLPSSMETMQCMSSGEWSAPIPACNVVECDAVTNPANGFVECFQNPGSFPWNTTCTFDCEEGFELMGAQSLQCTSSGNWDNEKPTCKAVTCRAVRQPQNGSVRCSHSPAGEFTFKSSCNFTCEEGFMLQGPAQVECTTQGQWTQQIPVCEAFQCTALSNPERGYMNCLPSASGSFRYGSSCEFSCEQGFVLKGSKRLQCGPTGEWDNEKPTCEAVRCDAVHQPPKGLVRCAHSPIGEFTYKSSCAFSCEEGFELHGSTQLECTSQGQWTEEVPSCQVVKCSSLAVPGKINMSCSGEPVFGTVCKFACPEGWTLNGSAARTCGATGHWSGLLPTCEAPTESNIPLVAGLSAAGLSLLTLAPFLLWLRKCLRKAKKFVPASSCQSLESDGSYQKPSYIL
Chain of human CYP2D6, CYP2D6 (gene 1565) (P10635 whole entry, looked up): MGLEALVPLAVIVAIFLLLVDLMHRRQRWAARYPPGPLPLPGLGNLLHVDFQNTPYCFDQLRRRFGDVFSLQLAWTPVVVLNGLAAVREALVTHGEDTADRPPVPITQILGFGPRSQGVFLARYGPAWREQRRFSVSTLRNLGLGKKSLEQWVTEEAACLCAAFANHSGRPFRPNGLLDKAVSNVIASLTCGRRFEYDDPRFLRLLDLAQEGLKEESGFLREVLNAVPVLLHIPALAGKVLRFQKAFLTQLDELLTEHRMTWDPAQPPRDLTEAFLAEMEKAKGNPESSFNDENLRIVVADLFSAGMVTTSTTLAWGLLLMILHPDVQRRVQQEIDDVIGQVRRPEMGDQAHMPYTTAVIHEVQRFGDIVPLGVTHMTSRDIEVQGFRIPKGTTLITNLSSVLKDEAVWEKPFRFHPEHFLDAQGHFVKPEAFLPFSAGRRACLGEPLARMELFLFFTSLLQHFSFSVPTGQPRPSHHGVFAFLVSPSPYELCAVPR
Chain of human CYP19A1, CYP19A1 (gene 1588) (P11511 whole entry, looked up): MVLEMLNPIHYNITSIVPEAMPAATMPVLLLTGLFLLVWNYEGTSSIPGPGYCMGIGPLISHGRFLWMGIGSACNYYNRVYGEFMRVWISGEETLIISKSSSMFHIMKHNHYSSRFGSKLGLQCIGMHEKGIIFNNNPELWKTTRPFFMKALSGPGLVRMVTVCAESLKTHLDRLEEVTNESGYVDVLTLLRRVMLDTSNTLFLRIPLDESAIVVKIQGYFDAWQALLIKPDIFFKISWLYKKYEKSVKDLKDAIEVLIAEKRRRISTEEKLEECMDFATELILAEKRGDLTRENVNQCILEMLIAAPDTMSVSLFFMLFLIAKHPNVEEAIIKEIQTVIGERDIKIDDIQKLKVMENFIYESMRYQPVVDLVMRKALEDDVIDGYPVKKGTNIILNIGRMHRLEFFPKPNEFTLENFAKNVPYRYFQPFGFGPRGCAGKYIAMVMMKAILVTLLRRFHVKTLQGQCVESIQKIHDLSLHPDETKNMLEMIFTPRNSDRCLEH
Chain of Cytochrome P450 2C18 (Homo sapiens) (P33260 whole entry, looked up): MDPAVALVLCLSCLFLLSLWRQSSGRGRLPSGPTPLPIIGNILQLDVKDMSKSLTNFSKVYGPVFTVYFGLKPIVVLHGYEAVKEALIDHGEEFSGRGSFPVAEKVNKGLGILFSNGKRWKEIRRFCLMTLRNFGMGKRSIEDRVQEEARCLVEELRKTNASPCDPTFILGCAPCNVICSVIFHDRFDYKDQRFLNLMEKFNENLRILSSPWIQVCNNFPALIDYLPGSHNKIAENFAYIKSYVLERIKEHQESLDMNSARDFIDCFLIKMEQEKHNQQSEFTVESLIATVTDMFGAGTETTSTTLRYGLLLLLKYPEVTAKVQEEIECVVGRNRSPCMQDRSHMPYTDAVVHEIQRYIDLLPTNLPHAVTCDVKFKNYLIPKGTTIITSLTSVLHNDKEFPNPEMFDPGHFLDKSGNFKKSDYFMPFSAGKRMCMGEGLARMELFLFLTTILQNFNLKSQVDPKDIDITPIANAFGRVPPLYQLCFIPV
Chain of human CYP1A1, CYP1A1 (gene 1543) (P04798 whole entry, looked up): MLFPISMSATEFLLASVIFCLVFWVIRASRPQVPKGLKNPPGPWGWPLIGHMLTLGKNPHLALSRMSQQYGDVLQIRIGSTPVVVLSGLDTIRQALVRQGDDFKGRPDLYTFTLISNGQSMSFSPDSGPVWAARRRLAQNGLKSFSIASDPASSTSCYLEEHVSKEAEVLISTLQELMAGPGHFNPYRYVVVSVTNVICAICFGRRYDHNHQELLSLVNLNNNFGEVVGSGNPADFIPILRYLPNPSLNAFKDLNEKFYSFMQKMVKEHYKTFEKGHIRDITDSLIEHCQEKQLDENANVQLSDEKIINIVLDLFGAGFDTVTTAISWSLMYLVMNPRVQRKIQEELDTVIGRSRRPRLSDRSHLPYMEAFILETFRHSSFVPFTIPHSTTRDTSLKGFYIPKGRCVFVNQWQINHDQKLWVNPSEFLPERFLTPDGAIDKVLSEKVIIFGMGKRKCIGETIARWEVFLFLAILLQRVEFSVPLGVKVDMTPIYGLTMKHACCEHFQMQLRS

As to `CS(=O)(=O)c1ccc(C(=O)C2C(=O)CCCC2=O)c([N+](=O)[O-])c1`, the result in [1], in assay [2], in assay [3], in [4], in assay [5] and in [6] was inactive. In addition, the outcome in assay [7] and in [8] was inactive.
Regarding `O=P(O)(O)CCCl`, the result in [1], in assay [2], in assay [3], in assay [4], in assay [5] and in assay [6] was inactive. For the same molecule, the outcome in assay [7] and in [8] was inactive.
With `COCC(=O)N(c1c(C)cccc1C)C(C)C(=O)OC` (configuration not stated), the result in assay [1], in [2], in assay [3], in [4], in [5] and in assay [6] was inactive. Also, the outcome in [7] and in assay [9] was inactive. In assay [8], the AC50 – broadly, the concentration at which the activity in the assay is half-maximal – is 26.1 µM (active).
As to `COC(=O)NS(=O)(=O)c1ccc(N)cc1`, the outcome in assay [1], in [2], in [3], in assay [4], in assay [5] and in [6] was inactive. The result in [7] and in assay [8] was inactive.
As for `Cn1c(-c2ccccc2)cc(-c2ccccc2)[n+]1C`, the AC50 in assay [1] was 2.99 µM (active); in assay [2] it was 5.52 µM (active); in [3], 4.84 µM (active); in assay [5], 3.97 µM (active); in assay [6], 4.04 µM (active); in assay [7], 3.16 µM (active). The AC50 in assay [10] is 5.06 µM (active). Also, the result in [4] and in assay [8] was inactive.
`CN/C(=N\[N+](=O)[O-])NCc1cnc(Cl)s1`: the result in [1], in [2], in assay [3], in assay [4], in assay [5] and in assay [6] was inactive. Moreover, the outcome in assay [7] and in assay [8] was inactive.
Regarding `CCOP(=O)(OCC)Oc1nc(Cl)c(Cl)cc1Cl`, the AC50 in assay [1] was 23.1 µM (active); in assay [2], 23.9 µM (active); in assay [7], 17.1 µM (active); in [8] it was 20 µM (active); in assay [11] it was 7.46 µM (active); in assay [12], 8.04 µM (active). The AC50 in assay [13] is 6.11 µM (active); in [14] it was 4.09 µM (active). Further, the outcome in assay [3], in assay [4], in [5] and in [6] was inactive.
`CCCCOCN(C(=O)CCl)c1c(CC)cccc1CC`: the AC50 in assay [1] was 18.3 µM (active); in assay [2], 28.5 µM (active); in assay [3], 18.9 µM (active); in assay [4], 33.9 µM (active); in assay [5], 33.2 µM (active); in assay [7] it was 22.2 µM (active). The AC50 was 28.6 µM (active) in [8]; 8.94 µM (active) in assay [12]; 6.71 µM (active) in assay [13]; 5.52 µM (active) in assay [15]; 9.74 µM (active) in [16]; 1.28 µM (active) in assay [14].
On to `CC1(C)C(C=C(Cl)Cl)C1C(=O)OC(C#N)c1cccc(Oc2ccccc2)c1` (configuration not stated), for which the outcome in assay [1], in assay [2], in assay [3], in assay [4], in [5] and in assay [9] was inactive. Also, the AC50 was 29.4 µM (active) in assay [7]; 6.38 µM (active) in assay [8]; 6.07 µM (active) in assay [10]; 12.8 µM (active) in [15]; 7.55 µM (active) in assay [14].
`C=CCOC(=O)C(C)(C)OC(=O)c1cc(-n2c(=O)cc(C(F)(F)F)n(C)c2=O)ccc1Cl`: the AC50 in assay [1] was 6.29 µM (active); in [3] it was 31.1 µM (active). Also, the outcome in assay [2], in assay [4], in [5], in assay [7] and in assay [8] was inactive.
